tim23-1 inh: growth inhibitors of tim23-1 mutant yeast | S. cerevisiae tim23-1 growth, BacTiter-Glo luminescence, 24 h | inhibition, % at 20 µM | hit rate 1.3% among 330,000;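 active means growth inhibition of the mutant yeast at or above 50%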;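 further: temperature-sensitive mutant grown at 25 °C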
TIM10 inh: growth inhibitors of TIM10 yeast strain; S. cerevisiae TIM10 strain growth, BacTiter-Glo luminescence, 24 h; inhibition, % at 10 µM; hit rate 1.4% among 330,000; AID 463195;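 active means inhibition of 40% or more at the single tested concentration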;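 further: wild-type TIM10 isogenic control strain grown at permissive 25 °C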
SKKanGAS inh: inhibitors of SKKanGAS S. pyogenes growth in kanamycin (SK-promoter or general growth effect); AID 1662; BacTiter-Glo, 6 h; hit rate 1.3% among 300,000; inhibition, % at 7.5 µM;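 active means mean replicate score, as percent of positive control median, at least 50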;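 further: strain carries kanamycin resistance gene driven by streptokinase promoter and grows in 40 µg/ml kanamycin; loss of luminescence reflects streptokinase promoter inhibition or plain growth inhibition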
ATG4B inh: blocks human ATG4B protease cleavage of LC3 substrate; inhibition, % at 8.33 µM; hit rate 0.51% among 340,000; ATG4B cleavage of LC3-PLA2, NBD-HPC fluorescence, 1 h; in the data active means inhibition above about 40%
Target sequence (Q9Y4P1 whole entry, looked up): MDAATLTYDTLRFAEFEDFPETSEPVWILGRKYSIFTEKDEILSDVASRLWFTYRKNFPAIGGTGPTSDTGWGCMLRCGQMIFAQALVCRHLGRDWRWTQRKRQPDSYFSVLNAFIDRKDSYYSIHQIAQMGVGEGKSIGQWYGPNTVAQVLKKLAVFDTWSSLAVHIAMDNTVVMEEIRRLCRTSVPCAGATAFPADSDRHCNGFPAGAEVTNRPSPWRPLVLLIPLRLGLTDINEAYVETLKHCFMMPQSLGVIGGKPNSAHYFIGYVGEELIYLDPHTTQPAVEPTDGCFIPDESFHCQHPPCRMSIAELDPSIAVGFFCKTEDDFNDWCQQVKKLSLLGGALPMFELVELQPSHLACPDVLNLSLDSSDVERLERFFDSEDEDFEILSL
PfHsp90 yeast 2: growth inhibition of yeast expressing Plasmodium Hsp90; S. cerevisiae expressing PfHsp90, BacTiter-Glo ATP, 48 h; yeast lacking PDR1 and PDR3 efflux regulators; inhibition, % at 9.4 µM; hit rate 0.32% among 310,000; AID 504621;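 active means every replicate shows inhibition above about 80%, whatever the replicate mean, limit read from the data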
tim10-1 inh: inhibits growth of tim10-1 mutant yeast; hit rate 2.2% among 330,000; inhibition, % at 20 µM; AID 463190; S. cerevisiae tim10-1 ts strain growth, BacTiter-Glo, 24 h;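 active means inhibition of at least 40%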;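 further: mutant grown at 25 °C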
tim23-1 conf: confirmation of tim23-1 mutant yeast growth inhibitors. S. cerevisiae tim23-1 growth, BacTiter-Glo luminescence, 24 h. shares compounds with tim23-1 inh. hit rate 83% among 4,400. inhibition, % at 20 µM;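 active means inhibition above about 39% in either of two replicate wells at 20 µM, limit read from the data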;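 further: temperature-sensitive tim23-1 mutant grown at 25 °C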
ATG4B confirm: confirmation of human ATG4B inhibitors; shares compounds with ATG4B inh; ATG4B protease fluorescent substrate cleavage assay; inhibition, % at 8.33 µM; hit rate 92% among 320; in the data active means inhibition above about 39%
PLA2 ctr: inhibits human PLA2, flagging false ATG4B inhibitors | purified PLA2, NBD-C6-HPC fluorescence, 45 min | hit rate 66% among 1,600 | shares compounds with ATG4B inh | inhibition, % at 8.33 µM; in the data active means inhibition above about 50%
A number is an active result; 0 = inactive; ? = inconclusive; - = not tested or not shown. Compounds with a hit are over-represented: about 4.7% of the library has one in this group of screens.

SMILES	tim23-1 inh	TIM10 inh	SKKanGAS inh	ATG4B inh	PfHsp90 yeast 2	tim10-1 inh	tim23-1 conf	PLA2 ctr	others
Clc1ccc(Cc2nnc(-c3ccccc3Br)o2)cc1	0	0	0	0	0	0	-	-
CCCCN(Cc1ccco1)C(=O)c1cc2c(=O)[nH]c3ccc(C)cc3c2s1	0	0	0	0	0	0	-	-
Cc1ccc(NS(=O)(=O)c2ccc(C(=O)OCC(=O)N3CCCCC3)cc2)cc1	0	0	-	0	0	0	-	-
CCCCOc1ccc(/C=N/NC(=S)Nc2cc(C)ccc2C)cc1	0	0	0	0	0	0	-	-
O=C(Nc1ccccc1-c1ccccc1)NC1CC2CCCC(C1)N2Cc1ccc(F)cc1 (stereo unspecified)	56.0	0	0	72.2	0	0	0	66.1
O=S(=O)(Cc1ccccc1Cl)N1CCN(Cc2ccc3c(c2)OCO3)CC1	0	0	0	0	0	0	-	-
S=c1[nH]nc(CSCc2ccccc2Cl)n1C1CCCCC1	-	-	0	54.9	0	-	-	63.3
CCOc1ccccc1C(=O)N/N=C/c1coc2ccc(C)cc2c1=O	63.7	0	-	64.9	0	0	65.7	75.7
C/C(=N\NC(=O)CN1CCCCC1)c1ccccc1O	0	0	0	0	0	0	-	-
COCC1CCN(Cc2nc(Cc3ccccc3Cl)no2)CC1	0	0	0	0	0	0	-	-
S=C(NCCc1ccccc1)NCCc1ccccc1	0	0	0	0	0	0	-	-
CC1=NN(c2ccccc2)C(=O)/C1=C/c1c(O)n(-c2ccc(F)c(Cl)c2)[nH]c1=O	58.3	0	71.7	55.0	-	0	43.0	64.3
C#CCOCCOCCOCCNc1nc(N2CCN(C(=O)CCCCCCCCCCNC(=O)[C@H](CCCCN)n3cc(CCO)nn3)CC2)nc(N2CCN(C(=O)CCCCCCCCCCNC(=O)[C@H](CCCCN)n3cc(C[C@@H](C)CC)nn3)CC2)n1	57.1	0	-	75.4	-	0	56.4	0	ATG4B confirm=0
COC(=O)CC1COc2ccccc2N1C(=O)c1cccc(C(F)(F)F)c1 (stereo unspecified)	0	0	0	0	0	0	-	-
Oc1c(Br)cc(Br)c(/C=N/n2c(-c3ccccc3)n[nH]c2=S)c1Br	55.8	0	0	44.1	118.8	0	50.9	0	ATG4B confirm=51.6
CCCCCCSc1nnc(-c2cnn(-c3ccccc3)c2-n2cccc2)n1C	0	0	0	43.9	0	0	-	58.1
CN(C)c1cccc(C(=O)n2cc(C(=O)c3cc(F)ccc3O)cn2)c1	57.2	0	0	50.9	0	0	68.0	0	ATG4B confirm=50.3
Oc1ccc(Br)cc1/C=N/Nc1nc(N2CCCCC2)nc(N2CCOCC2)n1	0	0	?	0	-	0	-	-
Cc1nc2scc(C)n2c(=O)c1S(=O)(=O)Nc1ccc(N2CCN(C(=O)C(C)C)CC2)cc1	0	0	0	0	0	0	-	-
CCc1ccc(NS(=O)(=O)c2ccc3[nH]c(=O)[nH]c3c2)cc1	0	0	0	0	0	0	-	-
CN(C)c1ccc(C(=O)c2ccccc2C(=O)O)cc1[N+](=O)[O-]	0	0	0	0	0	0	-	-
O=C1c2ccccc2C(=O)N1c1nc(-c2cccs2)cs1	76.8	0	0	58.9	0	0	40.6	63.5
CN1CCc2nc3sc(C(=O)C45CC6CC(CC(C6)C4)C5)c(N)c3cc2C1	90.1	0	-	45.3	129.5	0	84.8	0
Cc1cccc(C)c1OCC(=O)Nc1cccc(NC(=O)c2ccco2)c1	56.2	0	0	47.8	0	0	48.7	0	ATG4B confirm=56.6
COc1ccc(C)cc1S(=O)(=O)N(CC(=O)Nc1cc([N+](=O)[O-])ccc1C)c1ccc(C)c(C)c1	0	0	0	77.5	0	0	-	86.7
O=C(CNC(=O)c1ccccc1)N/N=C/c1ccc([N+](=O)[O-])s1	0	0	0	0	0	0	-	-
Cc1ccccc1C(=O)NC(=S)Nc1ccc(S(=O)(=O)N(C)c2ccccc2)cc1	0	0	0	48	0	0	-	57

Screens from PubChem.
